# Laboratory results: PubChem BioAssay (NCATS)
# Results filed as inconclusive are left out. The source made the active and inactive calls. Calls come from the whole dose curve.
# Test: Cytotoxicity counterscreen for inhibitors of SARS-CoV-2 cell entry (AID 1645845); note: nearly all actives have a fitted effect of over 50% in size; for activity change, negative = cytotoxicity: % is set by controls: 0 for no effect and ±100 for the full control effect
# Conditions: cell viability (SARS-CoV-2 entry assay cells); series mostly up to 57.1 µM; activity change, negative = cytotoxicity: at the top concentration
# Method in brief: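 Expi293F/hACE2 cells seeded overnight; cpd pin-transferred in DMSO, 1 h preincubation, + media, 48 h 37 C 5% CO2; ATPLite 1step luminescence; normalized to cells and no cells.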
SMILES,"activity change, negative = cytotoxicity",outcome,Potency
CC(C)OC(=O)[C@H](C)N[P@](=O)(CO[C@H](C)Cn1cnc2c(N)ncnc21)Oc1ccccc1,-17.1% (inactive),,
N#Cc1c(N2C[C@@H]3NCCO[C@H]3C2)c(F)cc2c(=O)c(C(=O)O)cn(C3CC3)c12,,inactive,
CCOc1ccc2c(c1)C(C)=CC(C)(C)N2,,inactive [at 114 µM],
COc1ccc(C=CC(=O)O)cc1,,inactive,
Nc1nc(Cl)nc2c1ncn2C1CC(O)C(CO)O1 (centres undefined),-6.33% (inactive),,
CC(C)(O)CNc1nc(Nc2ccnc(C(F)(F)F)c2)nc(-c2cccc(C(F)(F)F)n2)n1,-7.57% (inactive),,
CCC[C@H](NC(=O)[C@@H]1[C@H]2CCC[C@H]2CN1C(=O)[C@@H](NC(=O)[C@@H](NC(=O)c1cnccn1)C1CCCCC1)C(C)(C)C)C(=O)C(=O)NC1CC1,-17.8% (inactive),,
CC[C@H]1OC(=O)[C@H](C)[C@@H](O[C@H]2C[C@@](C)(OC)[C@@H](O)[C@H](C)O2)[C@H](C)[C@@H](O[C@@H]2O[C@H](C)C[C@H](N(C)C)[C@H]2O)[C@](C)(OC)C[C@@H](C)C(=O)[C@H](C)[C@@H](O)[C@]1(C)O,-0.796% (inactive),,
CCN(CC)CCOC(=O)c1ccc(N)cc1Cl,2.29% (inactive),,
CNCC(=O)OCc1cccnc1N(C)C(=O)OC(C)[n+]1cnn(C[C@](O)(c2cc(F)ccc2F)[C@@H](C)c2nc(-c3ccc(C#N)cc3)cs2)c1 (some centres undefined),-18.4% (inactive),,
CN(C(=O)/C=C/c1ccoc1)[C@@H]1CC[C@@]2(O)[C@H]3Cc4ccc(O)c5c4[C@@]2(CCN3CC2CC2)[C@H]1O5,-20.6% (inactive),,
CCCCCCCCCC(=O)OC1(c2ccc(Cl)cc2)CCN(CCCC(=O)c2ccc(F)cc2)CC1,,inactive,
C=C1/C(=C\C=C2/CCC[C@]3(C)[C@@H]([C@H](C)CCCC(C)(C)O)CC[C@@H]23)C[C@@H](O)C[C@@H]1O,,,inactive
CCOC(=O)Cc1ccc(-c2ccccc2)cc1,,inactive [at 114 µM],
CC[C@@]1(O)C(=O)OCc2c1cc1n(c2=O)Cc2cc3c([N+](=O)[O-])cccc3nc2-1,-32% [at 114 µM] (inactive),,
CC(C)c1nc(CN(C)C(=O)N[C@@H](CCN2CCOCC2)C(=O)N[C@H](CC[C@H](Cc2ccccc2)NC(=O)OCc2cncs2)Cc2ccccc2)cs1,,inactive,
CC[C@H]1OC(=O)[C@H](C)[C@@H](O[C@H]2C[C@@](C)(OC)[C@@H](O)[C@H](C)O2)[C@H](C)[C@@H](O[C@@H]2O[C@H](C)C[C@H](N(C)C)[C@H]2O)[C@](C)(O)C[C@@H](C)CN(C)[C@H](C)[C@@H](O)[C@]1(C)O,,,inactive
Cc1cc(N)c2ccccc2[n+]1CCCCCCCCCC[n+]1c(C)cc(N)c2ccccc21,-25.1% [at 11.3 µM] (inactive),,
Nc1nc(-n2cc(C(=O)O)c(=O)c3cc(F)c(N4CC(O)C4)c(Cl)c32)c(F)cc1F,-40.9% (inactive),,
C=C[C@]1(C)C[C@@H](OC(=O)CSCCN(CC)CC)[C@]2(C)[C@H](C)CC[C@]3(CCC(=O)[C@H]32)[C@@H](C)[C@@H]1O,-10.1% (inactive),,
C[C@H]1C[C@H]2[C@H]3CCC4=CC(=O)C=C[C@]4(C)[C@@]3(F)[C@@H](O)C[C@]2(C)[C@@]1(OC(=O)c1ccccc1)C(=O)CO,-25.3% (inactive),,
CC1(C)C(/C=C/C=C/C=C/C=C2/N(CCCCS(=O)(=O)O)c3ccc4ccccc4c3C2(C)C)=[N+](CCCCS(=O)(=O)[O-])c2ccc3ccccc3c21,-8.87% (inactive),,
CN1C(CC(=O)c2ccccc2)CCCC1CC(O)c1ccccc1 (centres undefined),-9.3% (inactive),,
COC(=O)N[C@H](C(=O)N1CC2(CC2)C[C@H]1c1ncc(-c2ccc3c(c2)C(F)(F)c2cc(-c4ccc5nc([C@@H]6[C@H]7CC[C@H](C7)N6C(=O)[C@@H](NC(=O)OC)C(C)C)[nH]c5c4)ccc2-3)[nH]1)C(C)C,1.94% [at 27.1 µM] (inactive),,
CC1(COc2ccc(N3CCC(Oc4ccc(OC(F)(F)F)cc4)CC3)cc2)Cn2cc([N+](=O)[O-])nc2O1 (centres undefined),3.19% (inactive),,
C=C1CC[C@H](O)CC1=C/C=C1\CCC[C@]2(C)[C@@H]([C@H](C)CCCC(C)(C)O)CC[C@@H]12,-22.4% (inactive),,
CN(C)CC/C=C1\c2ccccc2CSc2ccccc21,-15.7% (inactive),,

# Test: Primary qHTS to identify inhibitors of SARS-CoV-2 cell entry (AID 1645846); note: nearly all actives have a fitted effect of over 45% in size; note: potency is the fitted concentration of half-maximal effect
# Conditions: SARS-CoV-2 pseudovirus cell entry assay, luminescence; activity change, negative = inhibition: at 57.1 µM (top of the series) unless noted
# Method in brief: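 Inhibition of spike-mediated entry was scored in human ACE2-transfected Expi293F cells. Particles were MLV-pseudotyped with Wuhan-Hu-1 S carrying a 19-aa C-terminal deletion; signal was luciferase after two days, scaled between spike PP and fusion-protein-free PP.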
SMILES,"activity change, negative = inhibition",outcome,Potency
CC(C)OC(=O)[C@H](C)N[P@](=O)(CO[C@H](C)Cn1cnc2c(N)ncnc21)Oc1ccccc1,-96.1%,,
CC(=O)OC1C[C@H](O[C@@H]2C(O)C[C@H](O[C@@H]3C(O)C[C@@H](OC4CC[C@]5(C)C(CCC6C5CC(O)[C@@]5(C)C(C7=CC(=O)OC7)CC[C@@]65O)C4)OC3C)OC2C)O[C@H](C)[C@H]1O[C@H]1OC(CO)C(O)C(O)C1O (some centres undefined),-96.3%,,
COc1ccc(C=CC(=O)O)cc1,-10.2%,,
CCC[C@H](NC(=O)[C@@H]1[C@H]2CCC[C@H]2CN1C(=O)[C@@H](NC(=O)[C@@H](NC(=O)c1cnccn1)C1CCCCC1)C(C)(C)C)C(=O)C(=O)NC1CC1,0.184%,,
CC[C@H]1OC(=O)[C@H](C)[C@@H](O[C@H]2C[C@@](C)(OC)[C@@H](O)[C@H](C)O2)[C@H](C)[C@@H](O[C@@H]2O[C@H](C)C[C@H](N(C)C)[C@H]2O)[C@](C)(OC)C[C@@H](C)C(=O)[C@H](C)[C@@H](O)[C@]1(C)O,-13%,,
CN(C(=O)/C=C/c1ccoc1)[C@@H]1CC[C@@]2(O)[C@H]3Cc4ccc(O)c5c4[C@@]2(CCN3CC2CC2)[C@H]1O5,,inactive,
CC[C@@]1(O)C(=O)OCc2c1cc1n(c2=O)Cc2cc3c([N+](=O)[O-])cccc3nc2-1,-97% [at 114 µM],,
CCN(CC)Cc1cc(Nc2ccnc3cc(Cl)ccc23)ccc1O,,,11.2 µM (active)
CN(C)C/C=C/C(=O)Nc1cc2c(Nc3ccc(F)c(Cl)c3)ncnc2cc1OC1CCOC1 (centres undefined),,,10 µM (active)
CC(C)OC(=O)CCC/C=C\C[C@@H]1[C@@H](/C=C/[C@@H](O)COc2cccc(C(F)(F)F)c2)[C@H](O)C[C@@H]1O,,,14.1 µM (active)
CC[C@@]1(O)C(=O)OCc2c1cc1n(c2=O)Cc2c-1nc1cc(F)c(C)c3c1c2[C@@H](N)CC3,-94.1%,,
CN(C)CC/C=C1\c2ccccc2CSc2ccccc21,,,20 µM (active)
